The panel holds about 83,000 compounds, 20% with a hit somewhere; the sample as a whole holds those more often.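 Note: values are percent growth. 100 is the growth of untreated cells, values between 100 and 0 indicate rising inhibition; between -100 and 0 indicates cell death.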 Unmarked numbers belong to inactive results. Activity calls are given as the source filed them. How the source made its calls: active means growth percent below 10; inactive means the rest.

What all share (assay): NCI-60 one-dose screen, 48 h (100 = growth as untreated, 0 = no growth, -100 = all killed)
Conditions in all cases: 10 µM unless noted

The subject of test [1] is T-47D breast.
The test system of test [2] is BT-549 breast.
For test [3], the system named is MDA-MB-435 melanoma.
Test [4] has as its system SW-620 colon.
The test system of test [5] is MCF7 breast.
For test [6], the system named is HCT-116 colon.
In test [7] the test system is HCC-2998 colon.
The test system of test [8] is KM12 colon.

With `O=[N+]([O-])c1ccc(O)cc1Br`, the growth in test [1] is 96.8%; in test [2] it was 91.2%; in test [3], 100%; in test [4], 104%; in test [5] it was 92.9%; in test [6], 95.4%. Further, the growth in test [7] was 103%; in test [8], 101%.
Take `COc1ccc(/C=N/NC(=O)c2ccc(-n3cc(-c4ccccc4)nn3)cc2)cc1OC`: the growth was 98.3% in test [1]; 92.9% in test [2]; 98.4% in test [3]; 116% in test [4]; 75.3% in test [5]; 92.7% in test [6]. Besides, the values for the growth in test [7] and in test [8] were 113% and 104%, respectively.
`O=C(OC(CO)C(=O)NC12CC3CC(CC(C3)C1)C2)c1ccc(Cl)cc1` (centres undefined): the growth in test [1] was 92.8%; in test [2] it was 106%; in test [3], 94.6%; in test [4], 101%; in test [5], 91.8%; in test [6], 90.9%. Besides, the growth in test [7] is 113%; in test [8], 111%.
`CC(=O)O[C@H]1CC2CCC3C(CC[C@@]4(C)C3C[C@H]([N+]3(C)CCCCC3)[C@@H]4OC(C)=O)[C@@]2(C)C[C@@H]1N1CCCCC1` (some centres undefined): the growth in test [1] was 109%; in test [2] it was 108%; in test [3], 99.5%; in test [4], 106%; in test [5], 111%; in test [6], 101%. The growth in test [7] is 111%; in test [8], 108%.
Consider `COC1=CC(c2ccc[nH]2)=N/C1=C\c1[nH]c(C)c(CC(=O)NCc2ccccc2)c1C`, for which the growth in test [1] was 15.1%; in test [2], 40.2%; in test [3], 15.9%; in test [4], 20.6%; in test [5], 11%; in test [6], 2.09% (active). The growth in test [7] is 13.9%; in test [8] it was -46.1% (active).
As for `c1cc2c(ccc3[nH]c(-c4ccc5[nH]ncc5c4)c4c(c32)CCCC4)n1`, the growth is 38.9% in test [1]; 53.2% in test [2]; 68.9% in test [3]; 60.8% in test [4]; 23.3% in test [5]; 38% in test [6]. For the same molecule, the growth in test [7] was 93.6%; in test [8], 67.9%.
In the case of `CC/C=C\C[C@H](O)C/C=C1/C(=O)C=C[C@@H]1C/C=C\CCCC(=O)N(C)C`, the growth is 10.7% in test [1]; -34.8% (active) in test [2]; -18.1% (active) in test [3]; -42.4% (active) in test [4]; 7.79% (active) in test [5]; -63.4% (active) in test [6]. For the same molecule, the growth is -90.7% (active) in test [7] and -51.3% (active) in test [8].
Turning to `CC(C)(Sc1cc(C(C)(C)C)c(O)c(C(C)(C)C)c1)Sc1cc(C(C)(C)C)c(OC(=O)CCCC(=O)O)c(C(C)(C)C)c1`, the growth is 36.6% in test [1]; 64.9% in test [2]; 60.4% in test [3]; 43.7% in test [4]; 36.2% in test [5]; 26.5% in test [6]. Also, the growth in test [7] was 50.4%; in test [8] it was 36.7%.
Consider `CCN(CC)Cc1cc(C=C2C(=O)NC(=S)NC2=O)cc(OC)c1O`, for which the growth in test [1] was 114%; in test [2] it was 110%; in test [3] it was 105%; in test [4] it was 107%; in test [5] it was 97.6%; in test [6], 114%. For the same molecule, the growth in test [7] is 118%; in test [8], 111%.
For the molecule `CC1=NC2=Nn3c(c4cnn(-c5ccccc5)c4n/c3=N\N)NN2C(c2ccccc2)=C1`, the growth in test [1] was 94.1%; in test [2] it was 95.4%; in test [3], 92.3%; in test [4] it was 86.8%; in test [5], 87.8%; in test [6], 99.3%. The growth in test [7] is 99.2%; in test [8], 92.9%.
`COc1ccc(C(=O)Nc2cccc(-c3cc(=O)c4c(OC)c(OC)c(OC)cc4o3)c2)cc1`: the growth in test [1] is 45%; in test [2], 51.4%; in test [3], 69.6%; in test [4] it was 88%; in test [5] it was 66.5%; in test [6] it was 47.8%. In addition, the growth was 70.3% in test [7] and 46.3% in test [8].
`CCc1ccccc1-n1c(-c2ccc(OC)cc2)cc(-c2ccc(OC)cc2)c(C#N)c1=O`: the growth is 90.6% in test [1]; 101% in test [2]; 104% in test [3]; 93.9% in test [4]; 93% in test [5]; 51.1% in test [6]. Further, the growth was 97.1% in test [7] and 92.5% in test [8].
For `N#Cc1c(-c2ccccc2)[nH]c2ncc(-c3ccccc3)n2c1=O`, the growth is 71.9% in test [1]; 89.1% in test [2]; 102% in test [3]; 101% in test [4]; 71.3% in test [5]; 87% in test [6]. Moreover, the growth in test [7] is 83.3%; in test [8] it was 89.8%.
In the case of `Fc1cnccc1C1CC(c2ccc(N3CCNCC3)cc2)=NN1` (centres undefined), the growth was 82.2% in test [1]; 85.3% in test [2]; 105% in test [3]; 93.5% in test [4]; 73% in test [5]; 73.8% in test [6]. In addition, the growth is 102% in test [7] and 96.2% in test [8].
`COc1cc2ncnc(Nc3ccc(S(=O)(=O)Nc4cc(C)on4)cc3)c2cc1OCCCN1CCN(c2ccc(F)cc2)CC1`: the growth in test [1] was 89.6%; in test [2] it was 119%; in test [3], 105%; in test [4], 100%; in test [5] it was 96.8%; in test [6], 108%. Also, the growth is 115% in test [7] and 107% in test [8].
For the molecule `O=S(=O)(NCCCNc1nccc(-c2c(-c3ccc(F)c(O)c3)nc3sccn23)n1)c1ccccc1`, the growth is 64.8% in test [1]; 91.1% in test [2]; 29.3% in test [3]; 56.2% in test [4]; 58.5% in test [5]; 30.6% in test [6]. The growth in test [7] was 78.2%; in test [8], 64.6%.
As to `Cn1cc(C(=O)c2nc(-c3c[nH]c4ccccc34)no2)c2cc(F)ccc21`, the growth was 37.8% in test [1]; 48% in test [2]; -19.1% (active) in test [3]; 23.2% in test [4]; 19.2% in test [5]; 19.5% in test [6]. For the same molecule, the figures for the growth in test [7] and in test [8] were 73.9% and 26.7%, respectively.
Take `C=C(CBr)[C@@H]1CC[C@]2(C(=O)O)CC[C@]3(C)[C@H](CC[C@@H]4[C@@]5(C)CCC(=O)C(C)(C)[C@@H]5CC[C@]43C)[C@@H]12`: the growth is 67.9% in test [1]; 84% in test [2]; 95.6% in test [3]; 85.5% in test [4]; 78.2% in test [5]; 72.6% in test [6]. For the same molecule, the growth in test [7] is 95.7%; in test [8], 68.6%.
On to `CCCNc1nc2ccccc2c2c1S(=O)(=O)c1ccc(Cl)cc1C2=O`, for which the growth in test [1] is -1.34% (active); in test [2], 23%; in test [3], 12.2%; in test [4], -4.27% (active); in test [5], 8.27% (active); in test [6], 5.94% (active). The growth in test [7] is 16.2%; in test [8] it was 17.1%.
Regarding `Clc1ccc(/C=N\N=C\c2ccc(Cl)c(Cl)c2)cc1Cl`, the growth is 90.3% in test [1]; 74.2% in test [2]; 101% in test [3]; 53.8% in test [4]; 72.8% in test [5]; 53.3% in test [6]. For the same molecule, the growth in test [7] was 96.1%; in test [8] it was 101%.
For the molecule `O=C1/C(=C/c2ccc([N+](=O)[O-])cc2)COc2ccc(O)cc21`, the growth was 79.4% in test [1]; 95% in test [2]; 82.4% in test [3]; -11.7% (active) in test [4]; 5.28% (active) in test [5]; -5.5% (active) in test [6]. For the same molecule, the values for the growth in test [7] and in test [8] were 98.5% and 48%, respectively.
Regarding `COC(=O)CC[C@@H]1O[C@@H](c2cccc(C(F)(F)F)c2)[C@@H](O)[C@H]1O`, the growth in test [1] is 98.8%; in test [2], 98.9%; in test [3], 102%; in test [4], 100%; in test [5], 96.7%; in test [6] it was 98.2%. The figures for the growth in test [7] and in test [8] were 114% and 94.1%, respectively.
`NC(=O)c1ccc(-c2c3ccccc3cc3c2ccc2ccccc23)cc1`: the growth in test [1] was 60.4%; in test [2], 29.1%; in test [3] it was 0.545% (active); in test [4], 17.1%; in test [5], 17.7%; in test [6], 33.4%. Further, the growth in test [7] was 60%; in test [8] it was 3.27% (active).
As for `CCOC(=O)[C@@H]1CSC(CC)=C(C(=O)O)N1`, the growth in test [1] is 87.3%; in test [2], 101%; in test [3] it was 109%; in test [4], 105%; in test [5], 108%; in test [6], 94.1%. Moreover, the growth in test [7] was 111%; in test [8], 114%.
As for `CC1CCc2c(C(=O)Nc3ncc(Cc4cccc([N+](=O)[O-])c4)s3)csc2C1` (centres undefined), the growth is 27.8% in test [1]; 46.6% in test [2]; -42% (active) in test [3]; 23.3% in test [4]; 17.1% in test [5]; 19% in test [6]. Moreover, the values for the growth in test [7] and in test [8] were 41.2% and 18.2%, respectively.
On to `O=C1Nc2ccccc2/C1=C/c1nc2ccccc2c(=O)[nH]1`, for which the growth was 71.5% in test [1]; 95% in test [2]; 104% in test [3]; 102% in test [4]; 60.2% in test [5]; 76.7% in test [6]. For the same molecule, the growth is 102% in test [7] and 96.4% in test [8].
With `CCOC(=O)c1c(C(=O)c2cn(C)c3ccc(Br)cc23)c(-c2cn(C)c3ccc(Br)cc23)n(NC(=O)OC(C)(C)C)c1C`, the growth was 58.8% [100 µM] in test [1]; 39.2% [100 µM] in test [2]; 96.5% [100 µM] in test [3]; 91.8% [100 µM] in test [4]; 78.3% [100 µM] in test [5]; 54% [100 µM] in test [6]. The values for the growth in test [7] and in test [8] were 111% [100 µM] and 89.4% [100 µM], respectively.
As to `COc1cc2c(cc1OCCCN1CCN(CCCOc3cc4c(cc3OC)C(=O)N3CC(F)(F)C[C@H]3C=N4)CC1)N=C[C@@H]1CC(F)(F)CN1C2=O`, the growth in test [1] was 34.5%; in test [2], -7.9% (active); in test [3] it was 69%; in test [4], -0.878% (active); in test [5], 25.5%; in test [6] it was 62%. Further, the growth is 60.5% in test [7] and 62.3% in test [8].

(Values after PubChem BioAssay (NCI).)
